p53ts 39C kill – cytotoxicity in p53ts cells at nonpermissive temperature. AID 902. Potency, µM (titrated, usually from 46.1 µM), without a hit: at the highest dose activity change, negative = cell killing, actives largely listed as cytotoxic. actives 1.5% (n = 130,000). H1299-p53A138V viability at 39C, ATP luminescence, 24 h; also: % is scaled to controls: 0 for no effect and ±100 for the full control effect; nearly all actives have a fitted effect of over 55% in size
Peg3 imprint – inducers of genomic imprint erasure in mouse ES cells; actives 0.02% (n = 110,000); Potency, µM (top dose mostly 60.7 µM), for the others: top-dose activity change, positive = activation, actives largely listed as activators; mouse ES Peg3-LacZ reporter, beta-gal luminescence, 40 h
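Imprint erasure is scored as LacZ activity from the silenced maternal Peg3 allele in feeder-free female ES cells cultured 40 h with LIF. Luminescence is normalized to in-plate negative controls and fitted to the Hill equation.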
IkB sig inh – IkB pathway inhibition in ABC-DLBCL cells | ABC-DLBCL IkBa-CBG/CBR dual luciferase ratio, 4 h; response scale: scaled: untreated 0%, proteasome inhibitor 100% | Potency, µM (highest dose often 57.1 µM), inactives show top-dose IkBa stabilization activation | actives 0.04% (n = 110,000); active = well fitted curve in the direction sought with a large enough effect in the signal ratio, not every such curve was filed as active; inconclusive = small, poorly fitted or top-dose-only effect, or a change in a side signal; the % refers to the signal ratio;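 also: the direction sought is a rising ratio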
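Curves were fitted separately to fusion (green), unfused (red) and ratio luminescence, then classed by r2, magnitude and activity. Cells: OCI-Ly3, 4 h compound plus doxycycline at 37C; 10 uM MG-132 defined full response.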
p53ts 32C kill – p53ts cell cytotoxicity, permissive temperature; H1299-p53A138V at 32C, ATP luminescence viability, 24 h; Potency, µM (doses to about 46.1 µM), without a hit: top-dose activity change, negative = cytotoxicity, actives largely listed as cytotoxic; actives 0.93% (n = 130,000);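 also: 0% = DMSO and -100% = full killing by reference compound; nearly all actives have a fitted effect of over 55% in size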
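H1299-p53 A138V cells (temperature-sensitive p53) exposed 24 h to up to 46 uM compound at 32C, where p53 is wild-type in conformation. Viability read as ATP luminescence and normalised to DMSO and 100 uM tamoxifen. AC50 fitted with the Hill equation.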
The depositor's hits bear a star; [ ] = dose if it differs, or a comment. Rows were chosen to be rich in hits. Some 1.8% of all compounds tested hit in one or more screens of this group. Unless noted, calls follow the shape of the dose curve; as a rule, active = well fitted curve in the direction sought with a large enough effect; inconclusive = small, poorly fitted or top-dose-only effect, or another doubt; inactive = no such curve, though single readings can be large; an effect the other way counts as inactive or inconclusive. Potency is read from the fitted curve at half-maximal effect.

What do the screens show for `Cc1ccc(S(=O)(=O)O[C@H]2C[C@@H](C(C)(C)C)CC[C@@H]2c2ccccc2)cc1`?
p53ts 39C kill: 0%[9.22 µM]; IkB sig inh: 2%[11.4 µM]; p53ts 32C kill: 1%[9.22 µM]

What do the screens show for `COC(=O)C(C(=O)OC)C1O[C@@]23COCCC2(C)C3c2ccccc21` (stereo partly drawn)?
p53ts 39C kill: 13%[9.22 µM]; p53ts 32C kill: 5%[9.22 µM]

What do the screens show for `Cc1cccc(NC(=O)c2cnc3sccn3c2=O)c1`?
p53ts 39C kill: 10µM*; Peg3 imprint: -20%; IkB sig inh: 2%; p53ts 32C kill: 7.9µM*

What do the screens show for `Nc1nonc1C(=O)NCCNCc1ccc(Cl)c(Cl)c1`?
p53ts 39C kill: 5%; Peg3 imprint: -10%[10.9 µM]; IkB sig inh: -1%; p53ts 32C kill: -5%

Results for Cc1cc(C)cc(OCC(=O)NCCN2CCOCC2)c1 ?
p53ts 39C kill: -2%; Peg3 imprint: -5%; IkB sig inh: -1%; p53ts 32C kill: -8%

Results for O=C(Nc1nc2ccc(F)cc2s1)c1nc(S(=O)(=O)Cc2ccccc2F)ncc1Cl ?
p53ts 39C kill: 5µM*; Peg3 imprint: -67%[10.9 µM]; IkB sig inh: -3%; p53ts 32C kill: 10µM*

What do the screens show for `Cc1cccc(C(=O)Nc2nc3c(s2)CCCC3)c1`?
p53ts 39C kill: 13µM*; Peg3 imprint: -28%[10.9 µM]; IkB sig inh: inconclusive; p53ts 32C kill: 10µM*

Results for CCN(c1cccc(C)c1)C(CNS(=O)(=O)c1ccccc1)c1ccccc1 (stereo not drawn) ?
p53ts 39C kill: 13µM*; Peg3 imprint: 2%[10.9 µM]; IkB sig inh: inconclusive; p53ts 32C kill: 17%

What do the screens show for `Clc1nc(NCCc2ccccc2)c2ncn(-c3ccccc3)c2n1`?
IkB sig inh: 1%[11.4 µM]

How did Cn1c(=O)n(C)c2cc(NS(=O)(=O)c3ccc4c(c3)CCCC4)ccc21 do in these assays?
p53ts 39C kill: -9%; Peg3 imprint: -16%; IkB sig inh: 7.9µM*; p53ts 32C kill: -1%

Results for Cc1ccc(Nc2c(-c3c[nH]c4ccccc34)nc3cc(C)ccn23)cc1 ?
p53ts 39C kill: inconclusive; Peg3 imprint: 3%[10.9 µM]; IkB sig inh: inconclusive; p53ts 32C kill: -19%

How did Cc1conc1NC(c1cccs1)c1ccc2cccnc2c1O (stereo not drawn) do in these assays?
p53ts 39C kill: inconclusive; Peg3 imprint: -48%; IkB sig inh: inconclusive; p53ts 32C kill: 13µM*

How did CCC1(O)CC2CN(CCc3c([nH]c4ccccc34)[C@@](C(=O)OC)(c3cc4c(cc3OC)N(C=O)C3[C@]45CCN4CC=C[C@@](CC)([C@@H](OC(C)=O)[C@]3(O)C(=O)OC)[C@H]45)C2)C1 (stereo partly drawn) do in these assays?
Peg3 imprint: -22%

What do the screens show for `Nc1ncnc2c1ncn2[C@@H]1O[C@@H](CO)[C@H](O)[C@@H]1O`?
p53ts 39C kill: 17%; IkB sig inh: 2%; p53ts 32C kill: 16%

What do the screens show for `O=c1c2ccccc2n(Cc2c(F)cccc2Cl)c(=O)n1CCc1ccccc1`?
p53ts 39C kill: -5%; Peg3 imprint: -8%[10.9 µM]; IkB sig inh: 3%; p53ts 32C kill: -2%

What do the screens show for `CCc1nn(CC(=O)NCCCN2CCN(CC)CC2)c(=O)c2cc3occc3n12`?
p53ts 39C kill: -5%; Peg3 imprint: 10%[10.9 µM]; IkB sig inh: 0%; p53ts 32C kill: 0%

How did CC(C)c1ccc(NC(=O)c2ccc3oc(=O)c(S(=O)(=O)c4ccc(F)cc4)cc3c2)cc1 do in these assays?
p53ts 39C kill: 2.5µM*; Peg3 imprint: inconclusive; IkB sig inh: inconclusive; p53ts 32C kill: 10µM*

Results for COc1ccc(NC(=O)CSc2nnc3scc(-c4ccc(Cl)cc4)n23)cc1 ?
p53ts 39C kill: 13µM*; Peg3 imprint: -13%[10.9 µM]; IkB sig inh: inconclusive; p53ts 32C kill: inconclusive

How did COc1cccc(-c2cc(N(C)Cc3ccco3)ncn2)c1 do in these assays?
p53ts 39C kill: 13µM*; Peg3 imprint: -84%; IkB sig inh: -1%[11.4 µM]; p53ts 32C kill: inconclusive

Results for O=C(Nc1cccc(F)c1)C1CCN(c2nc3ccccc3nc2C(F)(F)F)CC1 ?
p53ts 39C kill: -20%; Peg3 imprint: 18%[10.9 µM]; IkB sig inh: inconclusive; p53ts 32C kill: -12%

How did O=C(Nc1ccc(-c2nc3ccccc3o2)cc1)C1CCCO1 (stereo not drawn) do in these assays?
p53ts 39C kill: 10µM*; IkB sig inh: inconclusive; p53ts 32C kill: 16µM*

What do the screens show for `O=C(Nc1ccc2c(c1)nc1n2CCOC1)c1ccco1`?
p53ts 39C kill: inconclusive; Peg3 imprint: -30%; IkB sig inh: inconclusive; p53ts 32C kill: 7.9µM*

Results for Cn1cc(C(=O)N2CCN(c3cccc(C(F)(F)F)c3)CC2)c2c3ccccc3n(C)c2c1=O ?
p53ts 39C kill: 13µM*; Peg3 imprint: -3%[10.9 µM]; IkB sig inh: inconclusive; p53ts 32C kill: -5%

Results for COc1cc(NC(=O)c2ccccc2)cc(OC)c1 ?
p53ts 39C kill: -8%; Peg3 imprint: -30%; IkB sig inh: 4%; p53ts 32C kill: -3%

How did O=C1CCNc2cc3ccccc3cc21 do in these assays?
p53ts 39C kill: 16µM*; Peg3 imprint: -31%; IkB sig inh: inconclusive; p53ts 32C kill: inconclusive

Results for COc1ccccc1-n1cc(C(=O)NCC(=O)N2CCN(c3ccccc3)CC2)c2ccccc2c1=O ?
p53ts 39C kill: 13µM*; Peg3 imprint: -17%; IkB sig inh: 0%; p53ts 32C kill: 13µM*

What do the screens show for `Cc1ccc(/C=C/c2nc3ccccc3n2S(=O)(=O)c2ccc(Br)cc2)cc1`?
p53ts 39C kill: 6.3µM*; Peg3 imprint: -16%[10.9 µM]; IkB sig inh: inconclusive; p53ts 32C kill: 5µM*

How did COc1ccc(CNCCC(c2ccccc2)c2ccc3c(c2)OCO3)cc1 (stereo not drawn) do in these assays?
p53ts 39C kill: 16µM*; Peg3 imprint: -18%[10.9 µM]; IkB sig inh: inconclusive; p53ts 32C kill: inconclusive

How did Cc1sc2ncnc(Sc3nnnn3-c3ccc(Cl)cc3)c2c1C do in these assays?
p53ts 39C kill: 5µM*; Peg3 imprint: -20%; IkB sig inh: inconclusive; p53ts 32C kill: 10µM*

What do the screens show for `Cc1ccc(-c2cn3nc(N4CCC(C(=O)Nc5ccccc5C)CC4)sc3n2)cc1`?
p53ts 32C kill: 2%

Results for CCc1ccc(NC(=O)c2cc3ccccn3n2)cc1 ?
p53ts 39C kill: 3.2µM*; Peg3 imprint: -22%[10.9 µM]; IkB sig inh: 12%; p53ts 32C kill: 6.3µM*

How did Cc1c(Cl)cccc1-n1c(SCC(=O)NCc2ccccc2)nc2n[nH]c(C)c2c1=N do in these assays?
p53ts 39C kill: -10%; Peg3 imprint: 11%[10.9 µM]; IkB sig inh: inconclusive; p53ts 32C kill: -12%

Results for Cc1nc2ccccc2c2oc(C(=O)N3CCN(C(=O)c4ccco4)CC3)cc12 ?
p53ts 39C kill: 21%; Peg3 imprint: -21%; IkB sig inh: 1%; p53ts 32C kill: 2%

From PubChem
